{
  "source": "PubChem BioAssay (NCATS)",
  "key": {"[1]": {"molecular_target": "ATP-dependent 6-phosphofructokinase (Trypanosoma brucei brucei) (UniProt O15648)", "sequence (O15648 whole entry, looked up)": "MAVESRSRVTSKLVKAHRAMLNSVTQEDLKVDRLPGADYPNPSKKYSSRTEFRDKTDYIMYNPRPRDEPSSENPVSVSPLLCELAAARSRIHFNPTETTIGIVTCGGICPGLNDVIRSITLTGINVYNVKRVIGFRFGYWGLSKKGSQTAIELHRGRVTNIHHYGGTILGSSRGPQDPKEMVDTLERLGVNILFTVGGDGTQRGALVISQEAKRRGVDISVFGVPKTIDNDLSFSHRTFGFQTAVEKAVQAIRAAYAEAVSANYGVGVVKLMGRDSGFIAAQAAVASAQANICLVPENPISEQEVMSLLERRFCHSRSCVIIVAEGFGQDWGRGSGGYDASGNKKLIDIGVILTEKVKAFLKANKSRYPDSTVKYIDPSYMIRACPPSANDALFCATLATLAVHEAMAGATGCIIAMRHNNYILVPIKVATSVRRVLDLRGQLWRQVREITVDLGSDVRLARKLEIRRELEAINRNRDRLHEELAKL", "experiment": "qHTS Assay to Find Inhibitors of T. brucei phosphofructokinase: hit validation (AID 492961); also: series mostly up to about 51 µM", "outline": "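Luminescence from ADP-Glo reports ADP generated as T. brucei PFK (1.25 nM) phosphorylates 0.5 mM fructose-6-phosphate using 0.1 mM ATP. Reactions ran 45 min at room temperature, pH 8.0.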"}, "[2]": {"molecular_target": "Ubiquitin carboxyl-terminal hydrolase 1 (Homo sapiens) (UniProt O94782)", "sequence (O94782 whole entry, looked up)": "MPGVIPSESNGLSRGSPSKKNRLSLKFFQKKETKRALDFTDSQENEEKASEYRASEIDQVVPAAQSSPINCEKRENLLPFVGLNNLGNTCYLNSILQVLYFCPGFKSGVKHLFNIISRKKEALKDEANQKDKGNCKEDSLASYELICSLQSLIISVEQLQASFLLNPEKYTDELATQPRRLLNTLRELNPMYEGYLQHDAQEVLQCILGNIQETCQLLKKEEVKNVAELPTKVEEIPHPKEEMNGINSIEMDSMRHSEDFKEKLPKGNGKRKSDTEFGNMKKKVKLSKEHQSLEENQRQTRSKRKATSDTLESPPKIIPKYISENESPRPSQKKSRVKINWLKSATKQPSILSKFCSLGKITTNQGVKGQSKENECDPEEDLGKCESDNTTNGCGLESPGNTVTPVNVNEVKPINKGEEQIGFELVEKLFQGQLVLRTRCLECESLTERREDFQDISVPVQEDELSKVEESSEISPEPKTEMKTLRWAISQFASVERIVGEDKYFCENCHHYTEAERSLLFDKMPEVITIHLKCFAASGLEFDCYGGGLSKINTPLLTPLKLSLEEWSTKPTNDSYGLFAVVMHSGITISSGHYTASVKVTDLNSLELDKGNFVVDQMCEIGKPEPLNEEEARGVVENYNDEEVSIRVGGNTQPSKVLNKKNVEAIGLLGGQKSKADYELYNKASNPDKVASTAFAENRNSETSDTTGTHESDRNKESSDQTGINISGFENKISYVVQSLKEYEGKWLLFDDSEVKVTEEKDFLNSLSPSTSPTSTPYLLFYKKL", "experiment": "Inhibitors of USP1/UAF1: Pilot qHTS (AID 504865);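 also: rhodamine fluorescence freed from ubiquitin-rhodamine substrate followed over time; top concentration of the series differs between compounds; nearly all actives have a fitted effect of over 35% in size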", "outline": "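USP1/UAF1 complex at 1 nM preincubated 15 min at room temperature with compound, then Ub-Rho substrate added at 150 nM final. Fluorescence (480/540 nm) read kinetically in 50 mM HEPES pH 7.8, 0.5 mM EDTA, 1 mM TCEP, 0.1 mg/ml BSA, 0.01% Tween-20.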"}, "[3]": {"molecular_target": "Bile acid receptor (Homo sapiens) (UniProt Q96RI1)", "sequence (Q96RI1 whole entry, looked up)": "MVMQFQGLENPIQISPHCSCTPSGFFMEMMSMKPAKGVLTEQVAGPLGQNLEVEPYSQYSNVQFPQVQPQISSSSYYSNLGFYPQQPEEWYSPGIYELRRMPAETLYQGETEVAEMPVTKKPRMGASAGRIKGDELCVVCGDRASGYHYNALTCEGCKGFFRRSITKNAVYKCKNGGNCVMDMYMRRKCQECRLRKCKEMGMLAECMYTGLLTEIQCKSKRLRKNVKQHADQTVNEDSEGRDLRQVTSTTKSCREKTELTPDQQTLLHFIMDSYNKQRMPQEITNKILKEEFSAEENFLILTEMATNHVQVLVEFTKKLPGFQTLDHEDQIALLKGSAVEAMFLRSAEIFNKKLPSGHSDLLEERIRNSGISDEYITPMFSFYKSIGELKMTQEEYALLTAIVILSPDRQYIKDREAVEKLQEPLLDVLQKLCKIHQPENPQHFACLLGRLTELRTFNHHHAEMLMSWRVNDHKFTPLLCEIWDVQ", "experiment": "qHTS assay for small molecule antagonists of farnesoid X receptor signaling (AID 588526; calls by dose curve)", "outline": "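Antagonist mode: titrated compounds tested against chenodeoxycholic acid stimulation (normalized to 50 uM CDCA and DMSO) in GeneBLAzer HEK293T cells for 16 h. Beta-lactamase read by CCF4 fluorescence; IC50 from Hill fits.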"}, "[4]": {"molecular_target": "Glucocorticoid receptor (Homo sapiens) (UniProt P04150)", "sequence (P04150 whole entry, looked up)": "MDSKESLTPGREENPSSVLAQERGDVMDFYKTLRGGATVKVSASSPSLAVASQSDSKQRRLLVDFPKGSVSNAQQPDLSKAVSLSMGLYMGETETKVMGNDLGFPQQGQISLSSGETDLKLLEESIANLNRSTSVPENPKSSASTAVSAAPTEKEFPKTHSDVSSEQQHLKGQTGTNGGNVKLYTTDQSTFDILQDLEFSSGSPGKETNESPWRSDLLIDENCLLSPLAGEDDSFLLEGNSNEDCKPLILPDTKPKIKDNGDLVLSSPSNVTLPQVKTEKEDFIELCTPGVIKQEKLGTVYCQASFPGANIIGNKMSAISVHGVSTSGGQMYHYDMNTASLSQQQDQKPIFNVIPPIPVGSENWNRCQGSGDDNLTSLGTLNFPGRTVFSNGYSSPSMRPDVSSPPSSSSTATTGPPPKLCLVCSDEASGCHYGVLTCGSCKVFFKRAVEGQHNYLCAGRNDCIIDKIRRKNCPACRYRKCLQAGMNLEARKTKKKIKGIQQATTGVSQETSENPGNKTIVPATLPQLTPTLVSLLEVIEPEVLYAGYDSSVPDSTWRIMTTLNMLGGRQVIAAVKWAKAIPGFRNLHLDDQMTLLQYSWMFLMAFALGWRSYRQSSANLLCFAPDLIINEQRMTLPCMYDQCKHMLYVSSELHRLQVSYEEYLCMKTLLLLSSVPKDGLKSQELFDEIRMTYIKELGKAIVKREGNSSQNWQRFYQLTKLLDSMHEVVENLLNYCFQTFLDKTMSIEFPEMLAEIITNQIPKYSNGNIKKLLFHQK", "experiment": "qHTS assay for small molecule agonists of glucocorticoid receptor signaling (AID 588532; active = well fitted curve in the direction sought with a large enough effect in the signal ratio, with a control signal flat; the % refers to the signal ratio)", "conditions": "HeLa MMTV-bla, beta-lactamase ratio, agonist, 18 h; active compounds read high; percent of dexamethasone control, DMSO zero", "outline": "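Cells were plated and rested 3-5 h at 37 C, compounds were added in titration and incubated 18 h, then CCF4 substrate was loaded for 2 h at RT before reading blue/green fluorescence. EC50 came from Hill-equation fitting.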"}, "[5]": {"molecular_target": "Estrogen receptor (Homo sapiens) (UniProt P03372)", "sequence (P03372 whole entry, looked up)": "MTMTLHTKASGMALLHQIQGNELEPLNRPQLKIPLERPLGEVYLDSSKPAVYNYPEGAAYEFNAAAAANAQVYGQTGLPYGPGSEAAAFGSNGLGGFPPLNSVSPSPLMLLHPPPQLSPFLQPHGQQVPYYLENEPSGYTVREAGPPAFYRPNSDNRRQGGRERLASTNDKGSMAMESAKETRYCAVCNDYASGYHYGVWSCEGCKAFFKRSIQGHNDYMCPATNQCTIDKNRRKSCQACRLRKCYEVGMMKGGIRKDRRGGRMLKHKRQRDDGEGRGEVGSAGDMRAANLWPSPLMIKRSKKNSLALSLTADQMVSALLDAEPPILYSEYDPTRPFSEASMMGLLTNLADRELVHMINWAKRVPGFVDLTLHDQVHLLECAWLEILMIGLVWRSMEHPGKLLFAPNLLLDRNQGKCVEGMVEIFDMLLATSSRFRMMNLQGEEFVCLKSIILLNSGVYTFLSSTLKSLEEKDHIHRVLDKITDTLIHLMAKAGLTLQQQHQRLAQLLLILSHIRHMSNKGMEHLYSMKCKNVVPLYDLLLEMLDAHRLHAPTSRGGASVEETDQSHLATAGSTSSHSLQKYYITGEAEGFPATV", "experiment": "qHTS assay for small molecule antagonists of estrogen receptor alpha signaling (AID 588513; active = well fitted curve in the direction sought with a large enough effect in the signal ratio, with a control signal flat, not every such curve was filed as active; the % refers to the signal ratio)", "outline": "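ER-alpha-UAS-bla GripTite HEK 293 cells in 2% charcoal/dextran-treated FBS medium; compounds titrated (1:2, duplicate), then stimulated with 0.5 nM 17-beta-estradiol for 18 h at 37C. CCF4 beta-lactamase fluorescence; Hill-fit IC50 and efficacy.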"}},
  "note": "Inconclusive results are not listed. A call without a number means that no potency is given here. Unmarked numbers belong to inactive results. Calls of active or inactive are those of the source. Unless noted, calls follow the shape of the dose curve; as a rule, active = well fitted curve in the direction sought with a large enough effect; inconclusive = small, poorly fitted or top-dose-only effect, or another doubt; inactive = no such curve, though single readings can be large; an effect the other way counts as inactive or inconclusive.",
  "data": [
    {"smiles": "CCN(C)C(=O)Oc1cccc([C@H](C)N(C)C)c1", "values": [
      {"measurement": "Potency", "setting": "[1]", "result": "inactive"},
      {"measurement": "Potency", "setting": "[2]", "result": "inactive"}
    ]},
    {"smiles": "CC(C)(Sc1cc(C(C)(C)C)c(O)c(C(C)(C)C)c1)Sc1cc(C(C)(C)C)c(O)c(C(C)(C)C)c1", "values": [
      {"measurement": "Potency", "setting": "[1]", "result": "inactive"},
      {"measurement": "Potency", "setting": "[2]", "result": "inactive"}
    ]},
    {"smiles": "CCCN[C@H]1CCc2nc(N)sc2C1", "values": [
      {"measurement": "Potency", "setting": "[1]", "result": "inactive"},
      {"measurement": "Potency", "setting": "[2]", "result": "inactive"}
    ]},
    {"smiles": "CC(C)(C#N)c1cc(Cn2cncn2)cc(C(C)(C)C#N)c1", "values": [
      {"measurement": "Potency", "setting": "[1]", "result": "inactive"},
      {"measurement": "Potency", "setting": "[2]", "result": "inactive"}
    ]},
    {"smiles": "O=P(O)(O)C(O)(Cc1cccnc1)P(=O)(O)O", "values": [
      {"measurement": "Potency", "setting": "[1]", "result": "inactive"},
      {"measurement": "Potency", "setting": "[2]", "result": "inactive"}
    ]},
    {"smiles": "CCOC(=O)[C@H](CCc1ccccc1)N[C@H]1CS[C@H](c2cccs2)CN(CC(=O)O)C1=O", "values": [
      {"measurement": "Potency", "setting": "[1]", "result": "inactive"},
      {"measurement": "Potency", "setting": "[2]", "result": "inactive"}
    ]},
    {"smiles": "N[C@@H](C(=O)N[C@@H]1C(=O)N2C(C(=O)O)=C(Cl)CS[C@H]12)c1ccccc1", "values": [
      {"measurement": "Potency", "setting": "[1]", "result": "inactive"},
      {"measurement": "Potency", "setting": "[2]", "result": "inactive"}
    ]},
    {"smiles": "COc1ncnc(NS(=O)(=O)c2ccc(N)cc2)c1OC", "values": [
      {"measurement": "Potency", "setting": "[1]", "result": "inactive"},
      {"measurement": "Potency", "setting": "[2]", "result": "inactive"}
    ]},
    {"smiles": "Cc1ccnc2c1NC(=O)c1cccnc1N2C1CC1", "values": [
      {"measurement": "Potency", "setting": "[1]", "result": "inactive"},
      {"measurement": "Potency", "setting": "[2]", "result": "inactive"},
      {"measurement": "outcome", "setting": "[3]", "result": "inactive"},
      {"measurement": "activation", "setting": "[4]", "result": -5.33, "unit": "%"}
    ]},
    {"smiles": "CN1CCN(c2c(F)cc3c(=O)c(C(=O)O)cn(CCF)c3c2F)CC1", "values": [
      {"measurement": "Potency", "setting": "[1]", "result": "inactive"},
      {"measurement": "Potency", "setting": "[2]", "result": "inactive"}
    ]},
    {"smiles": "OC(Cn1cncn1)(Cn1cncn1)c1ccc(F)cc1F", "values": [
      {"measurement": "Potency", "setting": "[1]", "result": "inactive"},
      {"measurement": "Potency", "setting": "[2]", "result": "inactive"},
      {"measurement": "Potency", "setting": "[5]", "result": "inactive"},
      {"measurement": "activation", "setting": "[4]", "result": 0.0878, "unit": "%"}
    ]},
    {"smiles": "CC[C@H](NC(C)C)[C@H](O)c1ccc(O)c2[nH]c(=O)ccc12", "values": [
      {"measurement": "Potency", "setting": "[1]", "result": "inactive"},
      {"measurement": "Potency", "setting": "[2]", "result": "inactive"}
    ]},
    {"smiles": "Cc1cccc(Nc2ccncc2S(=O)(=O)NC(=O)NC(C)C)c1", "values": [
      {"measurement": "Potency", "setting": "[1]", "result": "inactive"},
      {"measurement": "Potency", "setting": "[2]", "result": "inactive"}
    ]},
    {"smiles": "CCOc1cc(N)c(Cl)cc1C(=O)NCC1CN(Cc2ccc(F)cc2)CCO1", "note": "(centres undefined)", "values": [
      {"measurement": "Potency", "setting": "[1]", "result": "inactive"},
      {"measurement": "Potency", "setting": "[2]", "result": "inactive"}
    ]},
    {"smiles": "O=C(O)c1cc(=O)[nH]c(=O)[nH]1", "values": [
      {"measurement": "Potency", "setting": "[1]", "result": "inactive"},
      {"measurement": "Potency", "setting": "[2]", "result": "inactive"},
      {"measurement": "Potency", "setting": "[5]", "result": "inactive"},
      {"measurement": "activation", "setting": "[4]", "result": -4.81, "unit": "%"}
    ]},
    {"smiles": "CC(=O)Oc1ccccc1C(=O)Nc1ncc([N+](=O)[O-])s1", "values": [
      {"measurement": "Potency", "setting": "[1]", "result": "inactive"},
      {"measurement": "Potency", "setting": "[2]", "result": "inactive"},
      {"measurement": "Potency", "setting": "[5]", "result": "inactive"},
      {"measurement": "activation", "setting": "[4]", "result": -4.89, "unit": "%"}
    ]},
    {"smiles": "O=c1cc(O)c(Cl)c[nH]1", "values": [
      {"measurement": "Potency", "setting": "[1]", "result": "inactive"},
      {"measurement": "Potency", "setting": "[2]", "result": "inactive"}
    ]},
    {"smiles": "CCCc1nc(C)c2c(=O)[nH]c(-c3cc(S(=O)(=O)N4CCN(CC)CC4)ccc3OCC)nn12", "values": [
      {"measurement": "Potency", "setting": "[1]", "result": "inactive"},
      {"measurement": "Potency", "setting": "[2]", "result": "inactive"}
    ]},
    {"smiles": "CN(Cc1cc(Br)cc(Br)c1N)C1CCCCC1", "values": [
      {"measurement": "Potency", "setting": "[1]", "result": "inactive"},
      {"measurement": "Potency", "setting": "[2]", "result": "inactive"}
    ]},
    {"smiles": "CN(C)CCc1c[nH]c2ccc(CS(=O)(=O)N3CCCC3)cc12", "values": [
      {"measurement": "Potency", "setting": "[1]", "result": "inactive"},
      {"measurement": "Potency", "setting": "[2]", "result": "inactive"}
    ]},
    {"smiles": "Nc1ccc(S(=O)(=O)Nc2ccccn2)cc1", "values": [
      {"measurement": "Potency", "setting": "[1]", "result": "inactive"},
      {"measurement": "Potency", "setting": "[2]", "result": "inactive"}
    ]},
    {"smiles": "O=NN(CCCl)C(=O)NC1CCCCC1", "values": [
      {"measurement": "Potency", "setting": "[1]", "result": "inactive"},
      {"measurement": "Potency", "setting": "[2]", "result": "inactive"}
    ]},
    {"smiles": "Nc1[nH]c(=O)ncc1F", "values": [
      {"measurement": "Potency", "setting": "[1]", "result": "inactive"},
      {"measurement": "Potency", "setting": "[2]", "result": "inactive"}
    ]},
    {"smiles": "CNCC[C@H](Oc1cccc2ccccc12)c1cccs1", "values": [
      {"measurement": "Potency", "setting": "[1]", "result": "inactive"},
      {"measurement": "Potency", "setting": "[2]", "result": "inactive"}
    ]},
    {"smiles": "CC[C@H](C)C(=O)O[C@H]1C[C@@H](C)C=C2C=C[C@H](C)[C@H](CC[C@@H]3C[C@@H](O)CC(=O)O3)[C@H]21", "values": [
      {"measurement": "Potency", "setting": "[1]", "result": "inactive"},
      {"measurement": "Potency", "setting": "[5]", "result": "inactive"},
      {"measurement": "activation", "setting": "[4]", "result": -4.54, "unit": "%"}
    ]}
  ]
}
